Active and inactive are the calls of the source. Rule for the calls: active = hit-call score of the fitted dose curve at least 0.9, where 1 is the maximum; inactive = score below 0.9.

Read-out in assay [1]: serum amyloid A (SAA), SAA1 (gene 6288)
Put plainly: BSK_CASM3C_SAA: BioMAP Diversity Plus: CASM3C Assay for serum amyloid A (SAA) Biomarker Activity (AID 2283049).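 Note: SAA protein level quantified by ELISA.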 To be noted: primary human coronary artery smooth muscle cells; actives raise or lower the signal.

Assay [2] can be described thus: BSK_CASM3C_SRB: Viability Assessment in the BioMAP Diversity Plus: CASM3C Assay (AID 2283050). The following applies: primary human coronary artery smooth muscle cells.
Read-out in assay [3]: Thrombomodulin, THBD (gene 7056)
Put plainly: BSK_CASM3C_Thrombomodulin: BioMAP Diversity Plus: CASM3C Assay for Thrombomodulin Biomarker Activity (AID 2283051).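 Note: thrombomodulin protein level measured by ELISA 24 h after dosing.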 To be noted: primary human coronary artery smooth muscle cells; actives raise or lower the signal.

Read-out in assay [4]: Tissue Factor, F3 (gene 2152)
As to the kind of experiment: BSK_CASM3C_TissueFactor: BioMAP Diversity Plus: CASM3C Assay for Tissue Factor Biomarker Activity (AID 2283052).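 Note: cell surface tissue factor protein level read by ELISA.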 The following applies: primary human coronary artery smooth muscle cells; actives raise or lower the signal.

Read-out in assay [5]: Interferon-gamma inducible Protein 10 (IP10), CXCL10 (gene 3627)
Put plainly: BSK_hDFCGF_IP10: BioMAP Diversity Plus: hDFCGF Assay for Interferon-gamma inducible Protein 10 (IP10) Biomarker Activity (AID 2283053). To be noted: primary human foreskin fibroblasts; actives raise or lower the signal. The essentials: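 Primary human foreskin fibroblasts exposed to chemicals for 24 h. IP-10 measured by ELISA; changes fitted bidirectionally against DMSO baseline.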

Read-out in assay [6]: Urokinase-type plasminogen activator receptor (uPAR), PLAUR (gene 5329)
As to the kind of experiment: BSK_CASM3C_uPAR: BioMAP Diversity Plus: CASM3C Assay for Urokinase-type plasminogen activator receptor (uPAR) Biomarker Activity (AID 2283054).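 Note: cell-surface uPAR protein level quantified by ELISA.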 To be noted: primary human coronary artery smooth muscle cells; actives raise or lower the signal.

Read-out in assay [7]: Vascular cell adhesion molecule 1 (VCAM1), VCAM1 (gene 7412)
Put plainly: BSK_CASM3C_VCAM1: BioMAP Diversity Plus: CASM3C Assay for Vascular cell adhesion molecule 1 (VCAM1) Biomarker Activity (AID 2283055).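 Note: VCAM-1 protein level quantified by ELISA on the cells.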 To be noted: primary human coronary artery smooth muscle cells; actives raise or lower the signal.

Read-out in assay [8]: Collagen III, COL3A1 (gene 1281)
Put plainly: BSK_hDFCGF_CollagenIII: BioMAP Diversity Plus: hDFCGF Assay for Collagen III Biomarker Activity (AID 2283056). The following applies: primary human foreskin fibroblasts; actives raise or lower the signal. The essentials:
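Response relative to DMSO, fitted in both directions, reflects ELISA-measured collagen III in human primary skin fibroblasts 24 h after compound addition.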

Read-out in assay [9]: Epidermal growth factor receptor (EGFR), EGFR (gene 1956)
As to the kind of experiment: BSK_hDFCGF_EGFR: BioMAP Diversity Plus: hDFCGF Assay for Epidermal growth factor receptor (EGFR) Biomarker Activity (AID 2283057). To be noted: primary human foreskin fibroblasts; actives raise or lower the signal. The method in brief: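 Primary human foreskin fibroblasts (hDFCGF system), sampled 24 h after dosing; EGFR quantified by ELISA. Bidirectional fit relative to DMSO baseline; SRB total-protein staining in parallel cultures for cytotoxicity.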

Read-out in assay [10]: Interleukin-8 (IL8), CXCL8 (gene 3576)
Put plainly: BSK_hDFCGF_IL8: BioMAP Diversity Plus: hDFCGF Assay for Interleukin-8 (IL8) Biomarker Activity (AID 2283058). The following applies: primary human foreskin fibroblasts; actives raise or lower the signal. The method in brief: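 Fibroblast monolayers (human foreskin, hDFCGF) received test chemical for 24 h before ELISA detection of IL-8; either increases or decreases relative to DMSO count as activity.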

Assay [11] is described as follows: BSK_hDFCGF_Proliferation: Cell Proliferation Assessment in the BioMAP Diversity Plus: hDFCGF Assay (AID 2283059).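 Note: curves fitted for both rise and fall of signal versus DMSO baseline.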 To be noted: primary human foreskin fibroblasts. The method in brief: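 This proliferation readout used SRB total-protein staining of human foreskin fibroblasts […], normalized to DMSO with bidirectional curve fitting.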
Read-out in assay [12]: Macrophage colony-stimulating factor (MCSF), CSF1 (gene 1435)
Put plainly: BSK_hDFCGF_MCSF: BioMAP Diversity Plus: hDFCGF Assay for Macrophage colony-stimulating factor (MCSF) Biomarker Activity (AID 2283060). To be noted: primary human foreskin fibroblasts; actives raise or lower the signal. The method in brief: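 fibroblasts (human foreskin, primary), 24 h post-dose; M-CSF by ELISA; bidirectional fit, DMSO = baseline.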

A short description of assay [13]: BSK_hDFCGF_SRB: Viability Assessment in the BioMAP Diversity Plus: hDFCGF Assay (AID 2283061).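 Note: cells exposed to compound for 24 h before the read.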 The following applies: primary human foreskin fibroblasts. The method in brief:
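SRB-based viability read on primary human skin fibroblasts at 24 h: TCA fixation, 0.1% dye, 560 nm. Gain or loss of signal is fitted against the DMSO negative control.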

Read-out in assay [14]: TIMP metallopeptidase inhibitor 1 (TIMP1), TIMP1 (gene 7076)
As to the kind of experiment: BSK_hDFCGF_TIMP1: BioMAP Diversity Plus: hDFCGF Assay for TIMP metallopeptidase inhibitor 1 (TIMP1) Biomarker Activity (AID 2283062). To be noted: primary human foreskin fibroblasts; actives raise or lower the signal. The essentials: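 Bidirectional curve fitting against DMSO baseline yielded this endpoint, based on ELISA detection of TIMP-1 in primary human foreskin fibroblasts exposed to compound for 24 h.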

Read-out in assay [15]: Monokine induced gamma interferon (MIG), CXCL9 (gene 4283)
Put plainly: BSK_hDFCGF_MIG: BioMAP Diversity Plus: hDFCGF Assay for Monokine induced gamma interferon (MIG) Biomarker Activity (AID 2283063). The following applies: primary human foreskin fibroblasts; actives raise or lower the signal. The essentials: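 Endpoint derived by bidirectional fitting relative to DMSO; MIG quantified via ELISA in primary human foreskin fibroblasts harvested 24 h after dosing.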

Read-out in assay [16]: Matrix Metallopeptidase 1 (MMP1), MMP1 (gene 4312)
As to the kind of experiment: BSK_hDFCGF_MMP1: BioMAP Diversity Plus: hDFCGF Assay for Matrix Metallopeptidase 1 (MMP1) Biomarker Activity (AID 2283064). The following applies: primary human foreskin fibroblasts; actives raise or lower the signal. The method in brief: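 Primary human foreskin fibroblasts exposed to chemicals for 24 h; MMP1 measured by ELISA. Cytotoxicity tracked by SRB staining in parallel cultures; bidirectional fit relative to DMSO.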

Read-out in assay [17]: Vascular cell adhesion molecule 1 (VCAM1), VCAM1 (gene 7412)
Put plainly: BSK_hDFCGF_VCAM1: BioMAP Diversity Plus: hDFCGF Assay for Vascular cell adhesion molecule 1 (VCAM1) Biomarker Activity (AID 2283065).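 For AC50: VCAM-1 protein level quantified by ELISA after 24 h chemical exposure.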 The following applies: primary human foreskin fibroblasts; actives raise or lower the signal. The essentials:
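Measured after 24 h chemical treatment of primary human skin fibroblasts, VCAM-1 was detected by ELISA and concentration-response analysed in both directions versus DMSO vehicle.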

Read-out in assay [18]: Intercellular Adhesion Molecule 1 (ICAM1), ICAM1 (gene 3383)
As to the kind of experiment: BSK_KF3CT_ICAM1: BioMAP Diversity Plus: KF3CT Assay for Intercellular Adhesion Molecule 1 (ICAM1) Biomarker Activity (AID 2283067). The following applies: primary human keratinocytes with fibroblasts; actives raise or lower the signal. The essentials: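 Bidirectional curve fitting against a DMSO baseline was applied to ICAM-1 ELISA signal from primary human skin co-cultures harvested 24 h after treatment, with SRB staining of parallel wells for overt cytotoxicity.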

Read-out in assay [19]: Interferon-gamma inducible Protein 10 (IP10), CXCL10 (gene 3627)
As to the kind of experiment: BSK_KF3CT_IP10: BioMAP Diversity Plus: KF3CT Assay for Interferon-gamma inducible Protein 10 (IP10) Biomarker Activity (AID 2283068). The following applies: primary human keratinocytes with fibroblasts; actives raise or lower the signal. The method in brief:
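Signal is secreted/surface IP-10 by ELISA in a human primary skin co-culture of keratinocytes and foreskin fibroblasts, taken 24 h post-dosing; DMSO served as negative control.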

Read-out in assay [20]: Plasminogen activator inhibitor-1 (PAI1), SERPINE1 (gene 5054)
Put plainly: BSK_hDFCGF_PAI1: BioMAP Diversity Plus: hDFCGF Assay for Plasminogen activator inhibitor-1 (PAI1) Biomarker Activity (AID 2283066). The following applies: primary human foreskin fibroblasts; actives raise or lower the signal. The essentials: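 Human foreskin fibroblast primary cells, 24 h chemical exposure; PAI-1 measured by ELISA. Bidirectional fitting relative to DMSO; parallel cultures stained with SRB for total protein to flag overt cytotoxicity.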

`CCOC(=O)/C=C(C)/C=C/C[C@@H](C)CCCC(C)C`: the AC50 in assay [1] is 33.1 µM (active); in assay [2], 31 µM (active); in assay [3] it was 35.8 µM (active); in [4], 20 µM (active); in assay [5], 31.4 µM (active); in assay [6] it was 30.9 µM (active). The AC50 in assay [7] was 20 µM (active); in assay [8] it was 8.64 µM (active); in assay [11] it was 9.55 µM (active); in assay [12], 20 µM (active); in [13], 25.1 µM (active); in assay [14] it was 26.6 µM (active). Further, the AC50 in assay [15] is 33.2 µM (active); in [16], 32.4 µM (active); in assay [17], 20.7 µM (active); in assay [18] it was 34.5 µM (active); in [19], 33.4 µM (active). The result in assay [9] and in [10] was inactive.

Take `CC(C)CCCCCCOC(=O)c1ccccc1C(=O)OCCCCCCC(C)C`: the outcome in assay [1], in assay [2], in assay [3], in assay [5], in [6] and in assay [7] was inactive. The outcome in assay [8], in [9], in [10], in assay [11], in assay [12] and in assay [13] was inactive. Besides, the outcome in assay [14], in assay [15], in assay [16], in assay [17], in [20] and in assay [18] was inactive. Also, the result in assay [19] was inactive. The AC50 in [4] was 0.0332 µM (active).

On to `C=C(C)C(=O)[O][Sn]([CH2]CCC)([CH2]CCC)[CH2]CCC`, for which the AC50 is 0.366 µM (active) in [1]; 0.148 µM (active) in assay [2]; 1.54 µM (active) in assay [3]; 1.15 µM (active) in [4]; 0.148 µM (active) in [5]; 0.391 µM (active) in assay [6]. Also, the AC50 in assay [7] is 0.148 µM (active); in [8], 0.374 µM (active); in assay [10] it was 0.148 µM (active); in assay [11], 0.15 µM (active); in assay [12], 0.148 µM (active); in [13], 0.242 µM (active). Further, the concentration at half-maximal activity (AC50) was 0.344 µM (active) in assay [14]; 0.148 µM (active) in [15]; 0.148 µM (active) in assay [16]; 0.148 µM (active) in [17]; 0.254 µM (active) in assay [20]; 0.354 µM (active) in assay [18]. Moreover, the AC50 in assay [19] was 0.181 µM (active). Also, the outcome in assay [9] was inactive.

`CC(C)(C)CC(C)(C)c1ccc(O)cc1`: the AC50 is 10.7 µM (active) in [1]; 13.7 µM (active) in assay [2]; 33.8 µM (active) in assay [3]; 10 µM (active) in assay [4]; 9 µM (active) in assay [5]; 14.8 µM (active) in assay [6]. Moreover, the AC50 in [7] is 12 µM (active); in assay [8], 8.27 µM (active); in assay [9], 20 µM (active); in assay [10] it was 10.6 µM (active); in [11] it was 8.07 µM (active); in assay [12], 7.74 µM (active). Moreover, the AC50 in [13] is 9.59 µM (active); in [14], 8.77 µM (active); in assay [15] it was 9.02 µM (active); in assay [16], 6.98 µM (active); in [17], 10.8 µM (active); in [20] it was 8.03 µM (active). Besides, the AC50 in assay [18] is 11.3 µM (active); in assay [19] it was 10.1 µM (active).

For the compound `COP(=S)(OC)Oc1c(Cl)cc(C)cc1Cl`, the outcome in [1], in assay [2], in assay [3], in assay [5], in [6] and in assay [7] was inactive. The result in assay [9], in assay [10], in assay [11], in assay [12], in [13] and in assay [14] was inactive. Besides, the outcome in assay [15], in assay [16], in assay [20], in assay [18] and in [19] was inactive. Further, the AC50 in [4] is 5.88 µM (active); in assay [8], 13.2 µM (active); in assay [17], 20 µM (active).

For the origin of these results see PubChem BioAssay (EPA / NIEHS).
